Laboratory results reported in PubChem BioAssay AID624352 (Sanford-Burnham Center for Chemical Genomics, 2012).
In all, about 360,000 compounds went through this assay and about 2,600 (0.72%) were called active. The sample holds actives, similar compounds and a random draw of the others, so the mix is not that of the screen. A number with no mark means an inactive call.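 How the source made its calls: active means inhibition of the luminescence signal of 40% or more relative to plate controls, in a single-dose primary screen at 18.75 µM; inactive means the rest.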

Test: blockers of HIF-2a driven luciferase – luminescence, 786-0 RCC cells, primary screen (AID 624352)
Details: 786-0 RCC cells HIF-2a reporter, overnight, at 18.8 µM, hits give high values

Structure (SMILES) | inhibition
COc1ccc(CC(N)c2csc(NC(=O)NC(c3ccccc3)c3ccccc3)n2)cc1 (stereo not drawn) | 4.75%
COc1ccc(-c2nc3c(s2)CCc2onc(-c4ccc(OC)cc4)c2-3)cc1 | -8.84%
COc1ccc(C(=O)COC(=O)CN2C(=O)C3CC=CCC3C2=O)c(OC)c1 (stereo not drawn) | -7.43%
CCC(=O)Nc1ccc(C(=O)CSc2nnc(CNc3ccc(Cl)cc3)o2)cc1OC | 14.6%
CC(=O)Nc1ccc(NC(=O)C(C)OC(=O)c2ccccc2C(=O)c2ccc(Cl)c([N+](=O)[O-])c2)cc1 (stereo not drawn) | 19.2%
O=C(COC(=O)Cc1ccccc1F)NCCc1ccccc1 | -1.26%
COCC(C)n1c(SCC(=O)NC2CCCCC2C)nc2ccccc2c1=O (stereo not drawn) | 15%
CCCSC(=S)NC1CCS(=O)(=O)C1 (stereo not drawn) | 41.3% (active)
O=C1CN(C(=O)c2cc(F)cc(F)c2)c2ccccc2N1 | 11.9%
O=c1onc(-c2c(F)cccc2F)n1-c1ccccc1Cl | 11.8%
CCOC(=O)CNc1nc(Cl)nc(Nc2ccc(OC)cc2OC)n1 | 12.9%
COCCNC(=O)c1ccccc1-c1nc(-c2ccccc2Cl)no1 | -82.5%
O=C(C[n+]1ccc2c(c1)nnn2-c1ccccc1)c1ccc(Cl)cc1 | -14.6%
CC(=O)Nc1c2c(nn1-c1ccc(C)cc1C)CS(=O)C2 (stereo not drawn) | 4.45%
Cc1ccc2c(c1)N(CC(=O)N1CCOCC1)C(=O)CO2 | 7.44%
Cn1c(=O)cc(SCC(=O)N2CCN(C(=O)c3ccco3)CC2)c2ccccc21 | -11.7%
CCCNC(=O)c1ccccc1NC(=O)CSCc1ccc(OC)cc1 | 19%
CC1(C(=O)NS(=O)(=O)c2cccc(OC(F)F)c2)CCN1C(=O)COc1ccc(Cl)cc1 (stereo not drawn) | 6.16%
C=CCOc1ccc(/C=C2\SC(=S)N(CCC(=O)O)C2=O)cc1 | 90.6% (active)
COCCNc1ncnc2c1ncn2[C@H]1CN(Cc2ccc(OC)cc2)C[C@@H](CO)O1 | -2.96%

Structure (SMILES) | inhibition
O=C(CCc1ccccc1)NNc1ccc(F)cc1 | 5.59%
CCc1ccc(-n2c(=S)sc3c(=O)n(-c4ccccc4OC)c(=S)[nH]c32)cc1 | 8.96%
Cc1cccc(C(=O)Nc2ccc(CC(=O)O)cc2)c1 | 60.9% (active)
CC(C)CCOc1ccc(C(=O)C[N+]2(C)CCOCC2)cc1 | 12.3%
COc1ccccc1C(=O)Nc1nc2nc(-c3ccccc3)cc(=O)n2[nH]1 | 4.83%
CCOc1cc(/C=N/NC(=O)OC)ccc1OCCSc1ccc(Cl)cc1 | -1.68%
COc1cc2c(cc1O)C(SC)=NC(C)(C)C2 | 89.4% (active)
O=C(CC12CC3CC(CC(C3)C1)C2)Nc1ccc2c(c1)COC2=O | -0.0166%
CC(C)NC(=O)Nc1cccc2c1O[C@H](CN(C)S(=O)(=O)c1cccs1)[C@@H](C)CN([C@H](C)CO)C2=O | 12.7%
Oc1ccc(CNc2ccccc2O)cc1 | -142%
O=C1C=CC(=O)N1c1ccc(N2CCCCC2)cc1 | 69.5% (active)
CC(=O)Nc1cc(-c2ccccc2N(C)C)cn2c(-c3ccc(F)c(Cl)c3)cnc12 | -0.208%
Brc1ccc(CN2CC[C@H]3C=CCc4cccc(c43)C2)cc1 | 11.8%
O=C(/C=C/c1ccc([N+](=O)[O-])o1)NNC(=O)c1ccc(F)cc1 | 30.1%
CCOC(=O)N1CCC(=NNC(N)=O)CC1 | 9.05%
Cc1ccc(-c2nc3ccc(Br)cn3c2Cc2ccccc2C(F)(F)F)cc1 | -290%
CCc1ccc(CNC(=O)C2CCN(c3nnc(C)c4c(C)n(-c5ccc(C)cc5)nc34)CC2)cc1 | 54.1% (active)
CCOc1cc(C(=O)O)ccc1OCCOc1ccccc1 | 15.8%
CCN(CC)CC(=O)Nc1nn(-c2ccccc2)nc1C(N)=O | 4.53%
Cc1cc(NS(=O)(=O)c2ccc(NC(=S)NC(=O)c3ccc(F)cc3Cl)cc2)no1 | 21.4%

Structure (SMILES) | inhibition
CCOC(=O)C(=Cc1ccccc1OC)C(=O)OCC | 56.9% (active)
O=C(Nc1ccccc1Cl)/C(Cl)=C(\Cl)S(=O)c1ccccc1 (stereo not drawn) | 95.4% (active)
CC(C)(C)C(=O)NC(NC(=S)Nc1ccc(S(N)(=O)=O)cc1)C(Cl)(Cl)Cl (stereo not drawn) | 5.45%
COc1ccc(OC)c2c(N)c(C#N)c(C(F)(F)C(F)(F)F)nc12 | 8.83%
COC(=O)CCNc1ccc2c(c1)OCCO2 | 42% (active)
Nc1c(-c2cccc(Cl)c2)cnn1-c1cccc([N+](=O)[O-])c1 | -139%
COC(=O)c1ccc(COc2ccc(/C=C/C(=O)c3ccc(OC)c(CSCC(=O)O)c3)cc2OC)cc1 | -5.92%
COc1cccc(-c2coc3cc4oc(=O)c(CC(=O)O)c(C)c4cc23)c1 | -58%
C=CCn1c(SCCOc2ccc(OC)cc2)nnc1C(NC(=O)c1ccc(OC)cc1)C(C)C (stereo not drawn) | 26.4%
CC(C)n1cnc2c(Nc3cccc(Cl)c3)nc(N(CCO)CCCO)nc21 | 51.3% (active)
Cc1ccc(CC(=O)N(C)CC(=O)N(CC(C)C)c2c(N)n(CC(C)C)c(=O)[nH]c2=O)cc1C | 10.3%
Cc1c(CCC(=O)N[C@@H](CC(C)C)C(=O)O)c(=O)oc2c(C)c3oc4c(c3cc12)CCCC4 | 31.2%
COc1ccc(CCNC(=O)C(=O)NCC2OCCN2S(=O)(=O)c2ccc(F)cc2)cc1OC (stereo not drawn) | -5.35%
CSC1=NCCN1C(=O)c1ccc(S(=O)(=O)N2CCOCC2)cc1 | 4.81%
COC(=O)CSc1nc2c(c(C3CC=CCC3)c1C#N)CCC2 (stereo not drawn) | 0.0766%
CCCN1C2CCCC1CC(NC(=O)NC13CC4CC(CC(C4)C1)C3)C2 (stereo not drawn) | 19.4%
Cc1ccc(C)c(NC(=O)CN(C)C(=O)c2ccc3ncsc3c2)c1 | 5.94%
COc1ccccc1CCNC(=O)C1CCN(C(=O)/C=C/c2ccccc2)CC1 | -5.61%
